From PubChem BioAssay (NCATS)
Records with an inconclusive call do not appear. Activity calls are given as the source filed them. Calls follow the shape of the full dose curve.
% is scaled to controls: 0 for no effect and ±100 for the full control effect.

These compounds were tested against Nucleoprotein (Lymphocytic choriomeningitis virus (strain Armstrong)) (UniProt P09992) (assay: qHTS for Inhibitors of the Functional Ribonucleoprotein Complex (vRNP) of Lymphocytic Choriomeningitis Arenaviruses (LCMV): LCMV Primary Screen - GLuc reporter signal (AID 1347086; also: nearly all actives have a fitted effect of over 70% in size)). Conditions: LCMV minigenome vRNP cell assay, Gaussia luciferase reporter; series mostly up to 57.5 µM; activity change, negative = inhibition: at the top concentration.
Nucleoprotein (Lymphocytic choriomeningitis virus (strain Armstrong)), sequence (P09992 whole entry, looked up): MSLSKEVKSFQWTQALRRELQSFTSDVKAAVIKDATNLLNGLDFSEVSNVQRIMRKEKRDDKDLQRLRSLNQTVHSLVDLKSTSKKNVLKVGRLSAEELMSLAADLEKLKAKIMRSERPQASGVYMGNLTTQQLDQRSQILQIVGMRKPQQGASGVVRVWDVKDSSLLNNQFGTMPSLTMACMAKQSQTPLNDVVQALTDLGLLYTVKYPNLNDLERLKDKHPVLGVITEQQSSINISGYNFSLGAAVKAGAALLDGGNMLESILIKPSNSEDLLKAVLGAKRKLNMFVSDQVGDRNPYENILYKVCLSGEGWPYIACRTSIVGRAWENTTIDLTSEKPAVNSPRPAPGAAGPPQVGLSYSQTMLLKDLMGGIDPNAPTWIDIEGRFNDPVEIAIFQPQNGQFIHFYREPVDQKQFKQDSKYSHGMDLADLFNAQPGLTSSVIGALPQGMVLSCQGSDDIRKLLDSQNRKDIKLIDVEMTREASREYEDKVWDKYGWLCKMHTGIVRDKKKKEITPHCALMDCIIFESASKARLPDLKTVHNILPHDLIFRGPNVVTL
In the case of `O=c1[nH]cnc2[nH]ncc12`, the Potency is reported as “inactive”.
For `CO[C@@]1(NC(=O)C(C(=O)O)c2ccc(O)cc2)C(=O)N2C(C(=O)O)=C(CSc3nnnn3C)CO[C@@H]21` (stereo not given in full), the “activity change, negative = inhibition” value was -10.4% (inactive).
With `CCCCCCCCCCCCCCCC(=O)OC(C)C` the “activity change, negative = inhibition” value was 15.7% (inactive).
With `CCCCCCCCCCCCCCCCCCN(C)C` the “activity change, negative = inhibition” value was -2.52% (inactive).
For `Nc1ccc(/C=C/c2ccc(N)cc2S(=O)(=O)O)c(S(=O)(=O)O)c1`, the activity change, negative = inhibition was 15.6% [at 0.757 µM] (inactive).
With `COC(=O)[C@@H]1[C@H]2C[C@H]3c4[nH]c5ccccc5c4CCN3C[C@@H]2CC[C@@H]1O` the Potency was “inactive”.
For `CCCCCCCCCCCCCCCCOP(=O)([O-])OCC[N+](C)(C)C`, the “activity change, negative = inhibition” value was 0.176% (inactive).
With `CCCCCCCCCCCCOCCO` the “activity change, negative = inhibition” value was 1.29% (inactive).
With `Cc1cccc(C)c1NC(=O)CN(CC(=O)O)CC(=O)O` the “activity change, negative = inhibition” value was -1.39% (inactive).
With `CCC(Cc1c(I)cc(I)c(N)c1I)C(=O)O` (stereo not given) the “activity change, negative = inhibition” value was -4.43% (inactive).
In the case of `Cc1cn([C@@H]2O[C@H](CO)[C@@H](O)[C@H]2F)c(=O)[nH]c1=O`, the “activity change, negative = inhibition” value is reported as 94% (inactive).
In the case of `CC(=O)N[C@@H](CC(C)C)C(=O)O`, the “activity change, negative = inhibition” value is reported as 6.06% (inactive).
For `COc1cc(/C=C/C(N)=O)cc(OC)c1OC`, the “activity change, negative = inhibition” value was 4.19% (inactive).
With `O=C(C1CCCCC1)N1CC(=O)N2CCCc3ccccc3C2C1` (stereo not given) the “activity change, negative = inhibition” value was -5.37% (inactive).
`O=C(O)Cc1cccc2ccccc12` was tested, and the Potency was “inactive”.
In the case of `CNC(=O)c1c(I)c(NC(C)=O)c(I)c(C(=O)O)c1I`, the “activity change, negative = inhibition” value is reported as -3.54% (inactive).
`NC(=O)CC[C@@H]1NC(=O)[C@H](Cc2ccccc2)NC(=O)[C@H](Cc2ccc(O)cc2)NC(=O)CCSSC[C@@H](C(=O)N2CCC[C@H]2C(=O)N[C@@H](CCCN=C(N)N)C(=O)NCC(N)=O)NC(=O)[C@H](CC(N)=O)NC1=O` was tested, and the “activity change, negative = inhibition” value was 14.8% (inactive).
With `CCn1cc(C(=O)O)c(=O)c2cnc(N3CCNCC3)nc21` the “activity change, negative = inhibition” value was 23.3% (inactive).
`Oc1cccc(O)c1` was tested, and the “activity change, negative = inhibition” value was 3.36% (inactive).
`COc1ccc2[nH]cc(CCNC(C)=O)c2c1` was tested, and the Potency was “inactive”.
For `COc1ccc2cccc(CCNC(C)=O)c2c1`, the “activity change, negative = inhibition” value was 9.57% (inactive).
With `CSCC[C@H](NC(=O)[C@H](Cc1c[nH]c2ccccc12)NC(=O)CCNC(=O)OC(C)(C)C)C(=O)N[C@@H](CC(=O)O)C(=O)N[C@@H](Cc1ccccc1)C(N)=O` the “activity change, negative = inhibition” value was -11.5% (inactive).
For `NS(=O)(=O)c1cc(-c2nn[nH]n2)c(NCc2cccs2)cc1Cl`, the “activity change, negative = inhibition” value was 8.08% (inactive).
In the case of `C[C@@H](O)[C@H]1C(=O)N2C(C(=O)O)=C(SCCN=CN)C[C@H]12`, the Potency is reported as “inactive”.
For `CC(C)(Sc1cc(C(C)(C)C)c(O)c(C(C)(C)C)c1)Sc1cc(C(C)(C)C)c(O)c(C(C)(C)C)c1`, the Potency was “inactive”.
`CO[C@@]1(NC(=O)Cc2cccs2)C(=O)N2C(C(=O)O)=C(COC(N)=O)CS[C@@H]21` was tested, and the “activity change, negative = inhibition” value was -1.73% (inactive).
For `NC1CCN(c2cccc(Cl)n2)CC1`, the Potency was “inactive”.
With `Cc1cc(C)nc(NS(=O)(=O)c2ccc(N)cc2)n1` the “activity change, negative = inhibition” value was 5.9% (inactive).
In the case of `CCCCNC(=O)NS(=O)(=O)c1ccc(N)cc1`, the “activity change, negative = inhibition” value is reported as -27.6% (inactive).
In the case of `O=C(COCCOCCOCC(=O)Nc1c(I)cc(I)c(C(=O)O)c1I)Nc1c(I)cc(I)c(C(=O)O)c1I`, the “activity change, negative = inhibition” value is reported as -35% (inactive).
`O=C(O)CCCCC(=O)O` was tested, and the “activity change, negative = inhibition” value was 20.6% (inactive).
For `CCCCC(CC)CN1CN(CC(CC)CCCC)CC(C)(N)C1` (stereo not given), the “activity change, negative = inhibition” value was 4.94% (inactive).
For `CN=C(NC#N)NCCSCc1nc[nH]c1C`, the Potency was “inactive”.
In the case of `COc1ccc(NS(=O)(=O)c2ccc(N)cc2)nn1`, the “activity change, negative = inhibition” value is reported as -11.3% (inactive).
With `CC1c2ccccc2CN1NC(=O)c1ccc(Cl)c(S(N)(=O)=O)c1` (stereo not given) the “activity change, negative = inhibition” value was 13.3% (inactive).
For `FC(F)(F)c1ccccc1-n1ccnc1`, the Potency was “inactive”.
In the case of `Cc1cccc(C(=O)O)c1O`, the “activity change, negative = inhibition” value is reported as -5.09% (inactive).
In the case of `NCc1ccc(S(N)(=O)=O)cc1`, the “activity change, negative = inhibition” value is reported as 0.657% (inactive).
For `Cc1ccc2ccc(Cl)cc2n1`, the “activity change, negative = inhibition” value was 18.1% (inactive).
`Cc1nc2c([nH]1)c(=O)n(C)c(=O)n2Cc1ccco1` was tested, and the Potency was “inactive”.
